This excerpt belongs to a sample that is enriched for hits.
PNC assembly inh – blocks assembly of the perinucleolar compartment | PC3M PTB-GFP, PNC prevalence imaging, 16 h; hits give low values | activity change (PNC), negative = inhibition, % at 10 µM | 140,000 tested, 3.1% active | AID 2417;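 active = readout at or below -70, meaning at least 70% loss of cells showing the perinucleolar compartment, a nuclear body marking cancer cells; inconclusive = readout between -30 and a set limit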;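 also: plate controls were DMSO wells for no effect and camptothecin positive control wells for full effect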
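Read-out is percentage of cells bearing a perinucleolar compartment, from automated 20x imaging of fixed, Hoechst-stained PC3M PTB-GFP cells. Cells were seeded 4 h, then exposed 16 h to compound (23 nl of library stock) in duplicate plates.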
IMPase Li cell – IMPase inhibition in cells with lithium potentiation. AID 1457. Potency, µM (highest dose often 59.4 µM), without a hit: at the highest dose activity, negative = IMPase inhibition, hits mostly inhibitors. CHO-M1 cells, IP1 TR-FRET (IP-One), carbachol + lithium. 210,000 tested, 0.35% active;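 also: IP1 builds up when IMPase is blocked and the TR-FRET signal falls; potency is read from the fitted curve at half-maximal effect; plate controls were basal vehicle for no effect and high inhibitor control for full effect; nearly all actives have a fitted effect of over 50% in size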
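CHO-M1, 2000 cells/well, 16–30 h culture; cpd + low Li+, 30 min 37C; lysis with d2-IP1/Eu-anti-IP1 Ab, 10 min RT; TR-FRET 665/620 ratio and 620 channel; AC50 via Hill.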
IMPase inh – IMPase inhibition in cells | AID 901 | CHO-M1 cells, IP1 accumulation, HTRF TR-FRET ratio | inhibition (IP1 accumulation), % at 46.1 µM | 120,000 tested, under 10 active | P97697; active = well fitted curve in the direction sought with a large enough effect in the signal ratio, not every such curve was filed as active; inconclusive = small, poorly fitted or top-dose-only effect, or a change in a side signal; inactive = no such curve, though single readings can be large or run the other way; the % refers to the signal ratio;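 also: cells stimulated with carbachol in lithium chloride buffer; plate controls were DMSO basal wells for no effect and reference inhibitor wells for full effect; higher means more IMPase inhibition seen as more IP1 and lower FRET ratio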
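CHO-M1 cells (CHO stably expressing M1 receptor), compound up to 46 uM final, stimulated with carbachol (50 uM as added) in buffer with 50mM LiCl, pH 7.4, 30 min at 37C. Cytosolic IP1 read by TR-FRET; AC50 from Hill fits.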
ALOX12 inhib – 12-hLO (ALOX12) enzyme inhibition; 150,000 tested, 0.12% active; P18054; Potency, µM (doses to about 57.1 µM), for the others: at the top dose activity change, negative = inhibition, actives largely listed as inhibitors; purified 12-hLO, xylenol orange hydroperoxide absorbance; AID 1452; also: potency is read from the fitted curve at half-maximal effect; nearly all actives have a fitted effect of over 55% in size
Target sequence (P18054 whole entry, looked up): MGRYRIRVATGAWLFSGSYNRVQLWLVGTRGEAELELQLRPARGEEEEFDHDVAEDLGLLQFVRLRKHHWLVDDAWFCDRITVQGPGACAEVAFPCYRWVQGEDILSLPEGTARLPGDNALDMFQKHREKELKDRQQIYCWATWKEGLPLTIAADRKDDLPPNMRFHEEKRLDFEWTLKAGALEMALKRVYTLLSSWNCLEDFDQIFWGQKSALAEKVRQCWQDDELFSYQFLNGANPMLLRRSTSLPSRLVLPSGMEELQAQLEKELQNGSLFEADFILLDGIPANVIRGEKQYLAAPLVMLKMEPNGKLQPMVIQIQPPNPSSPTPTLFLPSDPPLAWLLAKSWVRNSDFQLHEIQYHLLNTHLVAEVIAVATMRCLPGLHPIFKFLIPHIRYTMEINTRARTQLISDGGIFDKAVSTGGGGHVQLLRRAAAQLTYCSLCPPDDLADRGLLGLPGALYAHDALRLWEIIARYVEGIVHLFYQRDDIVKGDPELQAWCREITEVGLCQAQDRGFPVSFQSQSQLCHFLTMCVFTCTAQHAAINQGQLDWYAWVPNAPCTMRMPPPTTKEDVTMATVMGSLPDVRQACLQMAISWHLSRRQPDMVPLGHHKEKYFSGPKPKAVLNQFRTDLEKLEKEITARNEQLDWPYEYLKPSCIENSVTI
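Purified human 12hLO (150 nM final) was preincubated with compounds for 15 min at room temperature in 25 mM Hepes pH 7.0, 0.01% Triton X-100, then reacted with 40 uM arachidonic acid for 30 min. Hydroperoxide was detected with ferrous iron/xylenol orange.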
* hit, by the source's call; ? = inconclusive; / = no result given; [ ] = remark or other dose. Unless noted, calls follow the shape of the dose curve; as a rule, active = well fitted curve in the direction sought with a large enough effect; inconclusive = small, poorly fitted or top-dose-only effect, or another doubt; inactive = no such curve, though single readings can be large; an effect the other way counts as inactive or inconclusive. Unless noted, % is scaled to controls: 0 for no effect and ±100 for the full control effect.

SMILES	PNC assembly inh	IMPase Li cell	IMPase inh	ALOX12 inhib
N#Cc1cnn(CC2CCCCC2)c1N	-97*	-16%[38.3 µM]	2	-1%
COC(=O)C(NC(=O)c1ccccc1)(Nc1nc(C)cs1)C(F)(F)F (stereo unspecified)	0	/	7	-9%
Nc1nccc(Nc2ccc(S(N)(=O)=O)cc2)n1	/	0%	/	0%[11.4 µM]
COc1ccccc1OCC(=O)Nc1oc(-c2ccccc2)c(-c2ccccc2)c1C#N	32	39%[38.3 µM]	11	-5%
O=C(N/N=C/c1ccccc1O)c1cccc(C(F)(F)F)c1	-94*	-5%	/	0%
CC(NC(=O)C1CCCN(S(=O)(=O)c2cnc[nH]2)C1)c1ccccc1 (stereo unspecified)	-81*	-5%[38.3 µM]	8	?
COc1ccc(Cn2c(=S)[nH]c3ccsc3c2=O)cc1	7	-6%	/	-4%
Cc1nc2ccccc2n1CCCOc1ccccc1	-105*	10%	-1	-4%
COc1ccc(NC(=O)CCc2nc(-c3ccc(C)cc3)no2)c(OC)c1	-103*	-9%[38.3 µM]	-3	0%
COCCn1nnnc1CN1CCSCC1	/	5%	/	/
C=CCNCC(=O)NN=C(c1ccccc1)c1ccccc1	?	20%	9	7%
COc1ccc(NS(=O)(=O)c2ccc3nc(COc4ccc(Cl)c(C)c4)[nH]c3c2)cc1	-106*	/	-2	-13%
COc1cc(C(=O)N2CCN(c3cccc(C)c3C)CC2)cc(OC)c1OC	-122*	14%	-9	-1%
CC(=O)Oc1ccc(N(C(C)=O)S(=O)(=O)c2cccs2)c2ccccc12	-82*	51%[38.3 µM]	11	7%
CCCCN1C(=O)N(C)C2C1N(C)C(=O)N2CCCC (stereo unspecified)	-100*	3%	-9	-1%
CCCc1cc(C(=O)OC)c(NC(=O)c2cc(C)on2)s1	-87*	17%	-10	7%
CC(=O)Nc1ccc(-c2cc(-c3ccc(NC(C)=O)cc3)nc(-c3ccccc3)n2)cc1	19	32µM*	3	5%
c1ccc(Nc2nc(N3CCOCC3)nc(N3CCOCC3)n2)cc1	-5	45%[38.3 µM]	9	2%
CCCC(=O)Nc1ccc(NC(=O)Cc2ccccc2)cn1	-12	-3%[38.3 µM]	5	-3%
CN1c2ccccc2C(C)(C)C12CC(c1ccc(S(=O)(=O)N3CCCCC3)cc1)=NO2 (stereo unspecified)	?	-8%	/	-2%
Cc1ccc(C)c(N(CC(=O)NC2CCCC2)C(=O)c2cc3cc4cccc(C)c4nc3s2)c1	47	-14%[38.3 µM]	?	-6%
N#CC(C#N)=C1C=C2C=C(N3CCCCCC3)CCC2CC1 (stereo unspecified)	-134*	23%	/	-21%
CCCCC(=O)N(c1ccc2oc(C)c(C(C)=O)c2c1)S(=O)(=O)c1ccc(F)cc1C	/	/	14	/
COc1ccc(C2SCCN2C(=S)Nc2ccc(F)cc2)cc1 (stereo unspecified)	9	7%	9	-8%
CC(CNC(=O)c1cccs1)c1ccc([N+](=O)[O-])cc1 (stereo unspecified)	/	20%	/	/
SMILES	PNC assembly inh	IMPase Li cell	IMPase inh	ALOX12 inhib
COc1ccc(N2C(=O)CC(Nc3ccc(N4CCOCC4)cc3)C2=O)c(OC)c1 (stereo unspecified)	-88*	35%[38.3 µM]	3	-29%
CCOc1ccc(NC(=O)Cn2nnc(-c3ccccc3NC(=O)CC)n2)cc1	-84*	9%[38.3 µM]	7	-1%
COc1ccc(C2SCCN2C(=S)Nc2cccc(C(F)(F)F)c2)cc1 (stereo unspecified)	-82*	17%	9	-8%
Cc1ccc(-n2c(CSc3nc(C)cc(C)n3)nnc2SCC(=O)N2CCCC2)cc1	-100*	-8%[38.3 µM]	-2	-7%
CCCCCOP(=O)(c1ccccc1)c1ccccc1	-108*	4%	/	-1%
O=[N+]([O-])c1ccccc1S(=O)(=O)Oc1ccc(C(=S)N2CCOCC2)cc1	-20	8%	/	-2%
N#Cc1ccc(NC(=O)COC(=O)CNC(=O)C2CCCCC2)cc1	-105*	-7%[38.3 µM]	4	-2%
CC(NC(=O)c1ccc(F)cc1)C(c1cccs1)N1CCN(C)CC1 (stereo unspecified)	-116*	-7%	-8	11%
CCOC(=O)CSc1cc(=O)n(C)c2cc(Cl)ccc12	21	?	-21	-3%
COC(=O)C1=C(C(=O)OC)[C@@H]2N(Cc3ccccc3)c3ccccc3[C@@]23C[C@@H](C(=O)OC)N(S(=O)(=O)c2ccc4c(c2)OCCN4C)C3=N1	/	10%	/	4%[11.4 µM]
O=S(=O)(O)C(c1ccccc1)[C@@H](O)c1ccccc1 (stereo partly specified)	/	-4%	/	/
C=CCn1c(O)c(N=Nc2ccccc2C)c2ccccc21	/	9%	/	/
CCOc1cc(C)c(C(C)C)cc1S(=O)(=O)NCc1ccccn1	-82*	-10%[38.3 µM]	-6	-1%
O=C(NCC(F)(F)F)Nc1cccnc1	-100*	0%	7	-1%

High-throughput results (PubChem BioAssay)
